The source of these data is PubChem BioAssay AID434970 (Sanford-Burnham Center for Chemical Genomics, 2010).

The structures appear in SMILES notation. Out of some 11,000 compounds screened, about 310 (2.8%) were called active. No stated cut-off is given here; in the data, active means activity change below about -85%; inactive means the rest. Only a selection was taken, and actives are over-represented in it overall.

This assay relates to intestinal alkaline phosphatase [Mus musculus]. As to the kind of experiment: activators of mouse IAP, confirmation, biochemical, luminescence, single concentration (AID 434970). The following applies: purified mouse IAP, CDP-Star luminescence, 30 min, at 10 µM; activation factor: measured here: IAP activation factor, stronger effect = higher value; activity change, negative = activation: stronger effect = lower value.
`COC(=O)c1ccc(CC(=O)c2c(C)cc(O)cc2O)o1`: the activation factor came to 0.877 and the activity change, negative = activation was 12.3% (inactive).

Turning to `C#CCOCCOCCOCCNc1nc(N2CCN(C(=O)CCCCCCCCCCNC(=O)[C@H](CO)n3cc(CCCSC)nn3)CC2)nc(N2CCN(C(=O)CCCCCCCCCCNC(=O)[C@H](CCCN=C(N)N)n3cc(C[C@@H](C)CC)nn3)CC2)n1`, the activation factor stood at 5.98 and the activity change, negative = activation was -498% (active).

With `C[C@H](CO)N1C[C@H](C)[C@@H](CN(C)S(=O)(=O)c2ccccc2)Oc2ccc(NC(=O)Nc3ccc4c(c3)OCO4)cc2C1=O`, the activation factor was 1.95 and the activity change, negative = activation was -94.6% (inactive).

For `Cc1ccc(S(=O)(=O)N(C)C)cc1NC(=S)NC(C)CCCC(C)C` (stereo not given), the activation factor came to 1.26 and the activity change, negative = activation is -26.2% (inactive).

Turning to `C#CCOCCOCCOCCNc1nc(N2CCN(C(=O)CCCCCCCCCCNC(=O)[C@H](CCCN=C(N)N)n3cc(C[C@@H](C)CC)nn3)CC2)nc(N2CCN(C(=O)CCCCCCCCCCNC(=O)[C@@H]([C@H](C)CC)n3cc(CCCCCN)nn3)CC2)n1`, the activation factor came out at 6.19 and the activity change, negative = activation is -519% (active).

Turning to `C[C@H](CO)N1C[C@H](C)[C@@H](CN(C)S(=O)(=O)c2ccc(F)cc2)Oc2ccc(NC(=O)Nc3ccc4c(c3)OCO4)cc2C1=O`, the activation factor is 1.82 and the activity change, negative = activation is -81.6% (inactive).

Take `COCCN(CC(=O)NCc1ccc2c(c1)OCO2)C(=O)CCC(=O)Nc1nccs1`: the activation factor was 0.99 and the activity change, negative = activation is 1% (inactive).

Regarding `COc1ccc2c(CC(=O)OCC(=O)N3CCc4ccccc43)coc2c1`, the activation factor came out at 0.935 and the activity change, negative = activation is 6.5% (inactive).

On to `O=C(c1ccc(F)cc1)N1CCN(Cc2ccccc2Br)CC1`, for which the activation factor came to 0.984 and the activity change, negative = activation was 1.55% (inactive).

As to `CCCCCOc1ccc(C(=O)CCC(=O)NNC(=O)c2ccncc2)cc1`, the activation factor turned out to be 3.52 and the activity change, negative = activation was -252% (active).

For `CC(Sc1nc2ccccc2n1C)C(=O)NC(c1ccccc1)c1ccccc1` (stereo not given), the activation factor came out at 0.982 and the activity change, negative = activation is 1.75% (inactive).

Consider `Cc1nn(Cc2ccc(Cl)c(Cl)c2)c(C)c1NC(=O)c1cn(-c2ccccc2)nc1-c1ccccc1`, for which the activation factor was determined as 2.62 and the activity change, negative = activation was -162% (active).

As for `CCc1cccc(CN2CCC(CNC(=O)Nc3ccc(Cl)cc3)CC2)c1`, the activation factor came to 1.68 and the activity change, negative = activation was -67.9% (inactive).

For `COc1cccc(OC)c1C(=O)Nc1cccc(C(C)=O)c1`, the activation factor is 0.983 and the activity change, negative = activation was 1.65% (inactive).

Turning to `O=C(Nc1cccc(C(F)(F)F)c1)NC1CCN(S(=O)(=O)c2ccc(F)cc2)CC1`, the activation factor was 1.81 and the activity change, negative = activation is -81.5% (inactive).

With `O=C(c1ccc(S(=O)(=O)N2CCCCC2)cc1)N1CCCc2ccccc21`, the activation factor worked out at 0.98 and the activity change, negative = activation was 2.05% (inactive).

Take `Cc1cccc(NC(=S)NCCN(C2CCCCC2)C2CCCC2)c1`: the activation factor is 1.23 and the activity change, negative = activation is -23.1% (inactive).

As for `CC(NC(=O)Nc1ccc(Cl)cc1)C(c1cccs1)N1CCOCC1` (stereo not given), the activation factor amounted to 1.71 and the activity change, negative = activation is -71.1% (inactive).

As to `CSc1cccc(NC(=O)Nc2ccccc2)c1`, the activation factor stood at 2.1 and the activity change, negative = activation was -110% (active).

Turning to `Cc1ccc(C)c(N(C)C(=O)c2coc(=O)c3ccccc23)c1`, the activation factor was 0.967 and the activity change, negative = activation is 3.3% (inactive).

As to `O=C(NCc1ccccc1)c1cc2nc(C3CC3)cc(C(F)(F)F)n2n1`, the activation factor came out at 0.96 and the activity change, negative = activation was 4% (inactive).

For `CCc1nc2sc3c(c2c(=O)n1N)CCC3`, the activation factor amounted to 0.913 and the activity change, negative = activation is 8.65% (inactive).

With `COc1cccc(NC(=O)Nc2cc(Cl)ccc2C)c1`, the activation factor turned out to be 1.41 and the activity change, negative = activation was -40.7% (inactive).

Regarding `CCC1CCCCN1CCCNC(=O)CNC(=O)Cn1ccc2ccccc2c1=O` (stereo not given), the activation factor was 0.926 and the activity change, negative = activation is 7.35% (inactive).

`COc1ccc(C(=O)CSc2nnnn2Cc2ccccc2)cc1`: the activation factor amounted to 0.953 and the activity change, negative = activation was 4.7% (inactive).

With `CCOc1ccc2[nH]c3c(NCCC(C)C)ncnc3c2c1`, the activation factor stood at 1.85 and the activity change, negative = activation is -84.7% (inactive).

`COc1cccc(NC(=O)CN(c2cccc(C(F)(F)F)c2)S(C)(=O)=O)c1`: the activation factor was determined as 1.12 and the activity change, negative = activation is -12.2% (inactive).

With `COC(=O)c1sccc1NC(=O)C1CC=CCC1C(=O)O` (stereo not given), the activation factor came out at 0.998 and the activity change, negative = activation is 0.15% (inactive).

On to `CC(=O)Nc1ccc(NS(C)(=O)=O)cc1`, for which the activation factor was 0.891 and the activity change, negative = activation was 10.9% (inactive).

As for `Fc1ccccc1CNC(=S)Nc1ccc(Cl)cc1`, the activation factor came to 1.38 and the activity change, negative = activation is -38.1% (inactive).

Regarding `CCCc1c(NC(=O)Nc2ccc(F)cc2)cnn1-c1ccccc1`, the activation factor was found to be 1.57 and the activity change, negative = activation is -57.2% (inactive).

As to `C[C@H](CO)N1C[C@H](C)[C@@H](CN(C)S(C)(=O)=O)Oc2ccc(NC(=O)Nc3ccc(C(F)(F)F)cc3)cc2C1=O`, the activation factor turned out to be 1.83 and the activity change, negative = activation was -83.2% (inactive).

In the case of `COc1ccc(C2=NOC(Cn3nc(-c4ccccc4)cc3C(=O)NCc3cccc(Br)c3)C2)cc1` (stereo not given), the activation factor worked out at 2.12 and the activity change, negative = activation is -112% (active).

Regarding `CCn1c(NCc2ccc(N(C)C)cc2)nc2ccccc21`, the activation factor came to 1.11 and the activity change, negative = activation was -10.6% (inactive).

On to `O=C(Nc1ccccc1)Nc1ccc(Br)c(Cl)c1`, for which the activation factor is 1.82 and the activity change, negative = activation was -82.4% (inactive).

As to `O=C(CSc1nnc(-c2ccncc2)n1CC1CCCO1)Nc1nccs1` (stereo not given), the activation factor was 1.03 and the activity change, negative = activation is -2.65% (inactive).

In the case of `CCc1ccc(NC(=O)NCC2CCN(Cc3cccc(Cl)c3)CC2)cc1`, the activation factor turned out to be 2.2 and the activity change, negative = activation is -120% (active).

Regarding `COc1ccc(C2CC(c3ccccc3C(F)(F)F)=NN2c2ccc(S(N)(=O)=O)cc2)cc1` (stereo not given), the activation factor was found to be 2.21 and the activity change, negative = activation was -121% (active).

As for `COc1cccc(-c2cc(C(=O)Nc3cc(C)nn3-c3ccccc3)no2)c1`, the activation factor came to 1.1 and the activity change, negative = activation was -10.2% (inactive).

For the compound `O=C(Nc1cnn(Cc2ccc(Cl)c(Cl)c2)c1)C12CC3CC(CC(C3)C1)C2`, the activation factor worked out at 1.17 and the activity change, negative = activation was -16.9% (inactive).

As for `O=C(Nc1ccc(Cl)c(Cl)c1)N1CCSCC1`, the activation factor amounted to 1.13 and the activity change, negative = activation was -13.4% (inactive).

In the case of `O=S1(=O)CC(O)C(Nc2ccccc2)C1` (stereo not given), the activation factor amounted to 0.942 and the activity change, negative = activation was 5.85% (inactive).

On to `CCNS(=O)(=O)c1ccc(NC(=O)Nc2cccc(C(F)(F)F)c2)cc1`, for which the activation factor worked out at 1.77 and the activity change, negative = activation is -76.7% (inactive).

`COc1ccccc1NC(=S)NCCC(c1ccccc1)c1ccccc1`: the activation factor is 1.39 and the activity change, negative = activation is -38.9% (inactive).

Regarding `COc1cc(NC(=O)C2CCCN(c3ncccn3)C2)cc(OC)c1` (stereo not given), the activation factor is 1.11 and the activity change, negative = activation is -10.6% (inactive).
